# The whole screen tested about 340,000 compounds, of which about 8,500 (2.5%) were called active.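 Rule for the calls: active = melting temperature shift of at least 10% of the positive control shift, at one fixed dose; inactive = the rest.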 Shown is part of a subset that was picked to be rich in actives.
# System: Glutamate receptor ionotropic, NMDA 3A (GRIN3A) ligand-binding domain
# Experiment: NR3A LBD thermal stabilization by compounds – biophysical, differential scanning fluorimetry, uHTS, primary screen (AID 1259313)
# Conditions: at 25 µM, hits give high values, 0% = protein alone, 100% = glycine-bound protein
row,Structure (SMILES),Tm shift relative to glycine control
1,O=C1CN(C(=O)CN2C(=O)NC3(CCCCC3)C2=O)c2ccccc2N1,-0.31% (inactive)
2,COCC1CCN(C(=O)c2ccc3oc(Cc4ccccc4)nc3c2)C1 (stereo not drawn),-2.47% (inactive)
3,CC[C@@H](C)[C@H](NC(=O)CCc1c(C)c2cc3c4c(oc3c(C)c2oc1=O)CCCC4)C(=O)O,1.33% (inactive)
4,O=c1c2ccccc2nc2n1C(CSCc1ccccc1)CS2 (stereo not drawn),-1.4% (inactive)
5,CCc1ccccc1N(CC(=O)NCC1CCCO1)C(=O)CCC(=O)Nc1nccs1 (stereo not drawn),-2.76% (inactive)
6,COc1ccc(OC)c(-c2csc(NC(=O)COC(=O)C3CC3)n2)c1,-1.41% (inactive)
7,Cc1ccc2nc(C)c3c(c2c1)N(c1ccccc1)CC3,-1.71% (inactive)
8,COc1cc2c(cc1OC)C(c1ccccc1Br)NC(=O)C2 (stereo not drawn),-0.95% (inactive)
9,O=C(O)C(CCc1ccccn1)c1ccccc1 (stereo not drawn),0.46% (inactive)
10,CC12CCC(C(=O)N3CCN(c4ncccn4)CC3)(c3nc4ccccc4nc31)C2(C)C (stereo not drawn),-1.28% (inactive)
11,CC[C@]1(C(=O)OC)[C@H]2C(=O)N(Cc3ccccc3)C(=O)[C@H]2[C@H]2CN=C(SCc3ccccc3)N21,-1.15% (inactive)
12,CCc1ccc(-c2cc(C)no2)cc1S(=O)(=O)NCCc1ccc(S(N)(=O)=O)cc1,-4.05% (inactive)
13,Oc1ccc(-c2nc3ccccc3nc2-c2ccc(O)cc2O)c(O)c1,-6.22% (inactive)
14,COc1ccc(-n2c(SCC(=O)NCc3ccco3)nnc2-c2c[nH]c3ccccc23)cc1,-3.71% (inactive)
15,Cc1cc(Cl)ccc1C(=O)C1CCCN(C(=O)CCN2CCCO2)C1 (stereo not drawn),-1.36% (inactive)
16,Cc1cc(C(=O)OCC(=O)NCc2ccco2)c(C)n1-c1ccccc1,-1.04% (inactive)
17,CNc1nccc(-c2ccc(Cl)cc2)c1C#N,-0.74% (inactive)
18,O=C(Nc1nc2ccc([N+](=O)[O-])cc2s1)c1ccc(S(=O)(=O)N2CCCc3ccccc32)cc1,18.8% (active)
19,CCOCCOC(=O)C1=C(C)N(C)C(=O)NC1c1ccccc1F (stereo not drawn),-1.72% (inactive)
20,O=C(Nc1cccc(-c2nc3ccccc3[nH]2)c1)c1ccc(C(=O)Nc2cccc(-c3nc4ccccc4[nH]3)c2)cc1,27.9% (active)

row,Structure (SMILES),Tm shift relative to glycine control
1,COc1ccc2[nH]c3c(c2c1)CCN1C(=O)C(CC(=O)NCCCN(C)C)C[C@H](C(=O)N2CCOCC2)[C@@]31CCC1CCCC1 (stereo partly drawn),0.34% (inactive)
2,O=C(NNC(=O)c1ccco1)Nc1ccccc1,1.84% (inactive)
3,CCn1cc(NC(=O)Nc2ccc(OC)c(OC)c2)c(C(N)=O)n1,-1.66% (inactive)
4,O=C(COC(=O)C1CCN(S(=O)(=O)c2ccc3c(c2)OCCO3)CC1)Nc1ccccc1OC(F)F,10.1% (active)
5,O=C(COc1ncnc2c(Cl)cc(Cl)cc12)N1CCN(S(=O)(=O)c2ccccc2)CC1,-7.02% (inactive)
6,CCOC(=O)C[C@H]1c2ccc(C(F)(F)F)cc2S(=O)(=O)N1c1ccccc1,-5.05% (inactive)
7,Nc1cc(N)nc(SCC(=O)Nc2cccc(S(=O)(=O)N3CCCCC3)c2)n1,-2.96% (inactive)
8,c1ccc(-c2cc(N3CCCCC3)c3ccccc3n2)cc1,0.96% (inactive)
9,CCOc1ccccc1-c1cc(C(=O)N2CCOCC2)c2ccccc2n1,12.6% (active)
10,COC(=O)Nc1ncc(CN2CCCCC2)s1,0.99% (inactive)
11,CCOC(=O)C1CCCN(C(=O)Cn2ncc3c(=O)oc4ccc(C)cc4c32)C1 (stereo not drawn),-4.2% (inactive)
12,CC1CCCC(NC(=O)CSc2nccn2C)C1C (stereo not drawn),3.2% (inactive)
13,COc1ccc(CN2CCN(Cc3ccc(OC)c(OC)c3OC)CC2)cc1,-0.74% (inactive)
14,NC(=O)c1ccc(NC(=O)COC(=O)c2c3c(nc4ccccc24)/C(=C\c2ccc4c(c2)OCO4)CCC3)cc1,31.8% (active)
15,O=C(COC(=O)c1ccc(F)cc1)Nc1ccc2c(c1)OCO2,-2.46% (inactive)
16,Cc1cc(NC(=O)Nc2ccc(Cl)cc2)n(-c2ccccc2)n1,3.84% (inactive)
17,Cc1ccc(S(=O)(=O)N2CCN(CC(=O)N/N=C/c3cc([N+](=O)[O-])ccc3Cl)CC2)cc1,19.9% (active)
18,Cc1ccc(Oc2cc(NC(=O)CCCn3nc(C)c([N+](=O)[O-])c3C)cc([N+](=O)[O-])c2)cc1,14.9% (active)
19,O=C(Nc1cc(C(F)(F)F)ccc1Cl)C(=O)N1CCCCC1,-10.1% (inactive)
20,COc1ccc(C(C(O)C(=O)c2c[nH]c3ccccc23)N2CCN(c3ccccc3)CC2)cc1 (stereo not drawn),-1.26% (inactive)

row,Structure (SMILES),Tm shift relative to glycine control
1,Cc1ccc(N2CCN(S(=O)(=O)N(C)C)CC2)cc1Cl,1.66% (inactive)
2,CCOc1ccccc1N1CCN(C(=O)COc2ccc3c(C)cc(=O)oc3c2)CC1,-4.48% (inactive)
3,NNc1nc2c(Cl)cccc2s1,-0.09% (inactive)
4,Cc1ccc(OCC(=O)Nc2ccc(C(=O)O)cc2NC(=O)COc2ccc(C)c(C)c2)cc1C,-0.84% (inactive)
5,CCNS(=O)(=O)c1ccc(NC(=O)Nc2cccc(OC)c2)cc1,29.6% (active)
6,O=C(Nc1ccccc1C(=O)Nc1ccncc1)c1ccc([N+](=O)[O-])cc1,-13.8% (inactive)
7,O=S(=O)(Nc1ccccc1Br)c1cccs1,0.85% (inactive)
8,CCn1c(SCC(=O)c2ccc3ccccc3c2)nnc1-c1cccs1,-0.65% (inactive)
9,COC(=O)c1ccc(NC(=O)C23CC4CC(C2)CC(n2cnc(Cl)n2)(C4)C3)cc1,-0.61% (inactive)
10,Cc1ccc(C2=NN(C)c3nc4ccccc4n3C2)cc1,-0.88% (inactive)
11,CC(C)NC(=O)C(=O)NCCCOC(C)C,18.7% (active)
12,Cc1ccc2c(c1)C(O)(CC(=O)c1cccnc1)C(=O)N2 (stereo not drawn),-0.39% (inactive)
13,Cc1ccccc1NC(=O)C(C)c1ccc(-c2ccccc2)c(F)c1 (stereo not drawn),-4.35% (inactive)
14,Cc1cc(C)cc(OCC(=O)NNC(=O)c2cc3ccccc3oc2=O)c1,2.22% (inactive)
15,COc1cc(Cl)c(C)cc1NC(=O)[C@@H]1CCCN1C(=O)c1cccs1,-1.61% (inactive)
16,CCC(=O)c1ccc(OCC(=O)Nc2ccc3nc(C)sc3c2)cc1,0.32% (inactive)
17,CCOC(=O)Cc1csc(NC(=O)COc2ccc3c(C)cc(=O)oc3c2)n1,-1.92% (inactive)
18,O=C(COc1nsnc1N1CCOCC1)Nc1ccccc1Cl,1.49% (inactive)
